This note sets out measurements from PubChem BioAssay (Tox21).

The nature of assay [1]: Nuclear factor erythroid 2-related factor 2/antioxidant responsive element (Nrf2/ARE) small molecule agonists: qHTS cell viability counter screen in human keratinocytes (AID 1919968; active = well fitted curve in the direction sought with a large enough effect in the repeat runs; an effect the other way counts as inactive or inconclusive; note: nearly all actives have a fitted effect of over 55% in size). Summed up: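 In human HaCaT keratinocytes stably expressing an ARE-driven luciferase, compound exposure lasted 23 h at 37 C under 5% CO2. Viable cells are quantified with a protease-based fluorogenic reagent (CellTiter-Fluor) read 1 h after addition.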
A general note: In qHTS, concentration-response curves come from the screen itself.

The nature of assay [2]: Nuclear factor erythroid 2-related factor 2/antioxidant responsive element (Nrf2/ARE) small molecule agonists: luciferase reporter gene qHTS assay in human keratinocytes (AID 1919969). Note: nearly all actives have a fitted effect of over 35% in size.
Assay [3] deals with Gonadotropin-releasing hormone receptor (Homo sapiens) (UniProt P30968). As to the kind of experiment: Human gonadotropin-releasing hormone receptor (GnRHR) small molecule agonists, calcium flux assay in GnRHR-HEK293 cells (AID 1920063). Note: nearly all actives have a fitted effect of over 35% in size. Summed up:
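Intracellular calcium rise is the read-out: engineered human GnRHR HEK293 cells, dye-loaded, are exposed to DMSO-dissolved compounds and fluorescence at Ex/Em 480/540 is tracked for 3 min.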
(In general: Calcium flux is commonly read through the fluorescence of an indicator in the cells.)

Assay [4] concerns the target KiSS-1 receptor (Homo sapiens) (UniProt Q969F8). As to the kind of experiment: Human kisspeptin (KISS1R) small molecule agonists, calcium flux assay in KISS1R-HEK293 cells (AID 1920064; active = well fitted curve in the direction sought with a large enough effect in the repeat runs; an effect the other way counts as inactive or inconclusive). A digest of the protocol: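 Concentration-response testing used 15 concentrations in triplicate on human KISS1R-expressing HEK293 cells. Calcium-dependent fluorescence (Ex/Em 480/540) was followed kinetically for 3 min after compound transfer.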

Assay [5] is described as follows: G protein-coupled receptor (GPCR) small molecule agonists, calcium flux assay: HEK293 wild type cell line counter screen (AID 1920065). A digest of the protocol:
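Fluorescence intensity signals activation. After overnight (18 h) culture and a 1 h calcium dye load at 37 C, compounds are added by pin tool and the plate read at 480/540 nm for 3 min in 1 s steps.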

The nature of assay [6]: p53 small molecule agonists, cell-based qHTS assay with human liver microsomes (AID 1963577). A digest of the protocol:
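p53RE-bla reporter cells were pre-incubated 5 h at 37 C, then treated with compounds plus human liver microsomes (0.5 mg/mL final) and NADPH (0.5 mg/mL final) for 16 h at 37 C. Beta-lactamase activity was read by LiveBLAzer fluorescence after 2 h at room temperature.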

A short description of assay [7]: p53 small molecule agonists, cell-based qHTS assay with rat liver microsomes (AID 1963578). A digest of the protocol:
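p53RE-bla cells were exposed to compounds together with rat liver microsomes (0.5 mg/mL final) and NADPH (0.5 mg/mL final) for 16 h at 37 C, then read by LiveBLAzer beta-lactamase fluorescence after 2 h at room temperature.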

The nature of assay [8]: p53 small molecule agonists, cell-based qHTS assay with human liver microsomes: qHTS cell viability counter screen (AID 1963579). Note: nearly all actives have a fitted effect of over 45% in size. A digest of the protocol: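 p53RE-bla cells (4,000/well) were pre-incubated 5 h at 37 C, then given compounds in DMSO plus human liver microsomes (0.5 mg/mL final) and NADPH (0.5 mg/mL final) for 16 h at 37 C. Viability was read by CellTiter-Glo luminescence.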

Assay [9] in a line: p53 small molecule agonists, cell-based qHTS assay with rat liver microsomes: qHTS cell viability counter screen (AID 1963580). Note: nearly all actives have a fitted effect of over 45% in size. Note: potency is the fitted concentration of half-maximal effect. A digest of the protocol: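 After the beta-lactamase ratio was read, CellTiter-Glo was added to the same wells and luminescence measured at 30 min; cells had been treated 16 h at 37 C with compounds, rat liver microsomes and NADPH (0.5 mg/mL final each).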

Assay [10] in a line: p53 small molecule agonists, cell-based qHTS assay: qHTS cell viability counter screen (AID 1963581). Note: nearly all actives have a fitted effect of over 45% in size. Summed up: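 Luminescence from CellTiter-Glo, reflecting ATP content, serves as the cytotoxicity measure; it is taken after the 2 h reporter substrate step in HCT-116 p53RE-bla cells dosed for 16 h at 37 C.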
The nature of assay [11]: p53 small molecule agonists, cell-based qHTS assay (AID 1963582; active = well fitted activation curve with a large enough effect in the signal ratio in the repeat runs, not every such curve was filed as active; the % refers to the signal ratio). Summed up:
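After plating, p53RE-bla cells sat 5 h in the incubator; compounds or DMSO vehicle were pinned in; a 16 h incubation at 37 C followed; FRET substrate was added and, 2 h later at RT, fluorescence was measured.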

In assay [12] the target is 5-hydroxytryptamine receptor 2A (Homo sapiens) (UniProt P28223). Description: 5-hydroxytryptamine receptor 2A (HTR2A) small molecule antagonists, cell-based qHTS assay (AID 1963586). Note: nearly all actives have a fitted effect of over 45% in size. A digest of the protocol:
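CHO cells stably expressing human HTR2A were plated for 18 h at 37 C, then loaded with calcium dye for 1 h. Compounds were preincubated 5 min at room temperature before DOI (4 nM solution) was added. Kinetic fluorescence was read for 3 min.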

Assay [13] has the same target. Description: 5-hydroxytryptamine receptor 2A (HTR2A) small molecule agonists, cell-based qHTS assay (AID 1963587). Note: nearly all actives have a fitted effect of over 30% in size. A digest of the protocol:
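CHO cells stably expressing human HTR2A, plated 18 h, loaded with calcium dye 1 h at 37 C. Agonist mode: compounds added and intracellular calcium fluorescence recorded kinetically for 2 min at 1 sec intervals.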

For assay [14], the target named is Muscarinic acetylcholine receptor M1 (Homo sapiens) (UniProt P11229). Description: Cholinergic receptor muscarinic 1 (CHRM1) small molecule antagonists, cell-based qHTS assay (AID 1963588). Note: nearly all actives have a fitted effect of over 40% in size. A digest of the protocol: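 Compounds were tested at 15 concentrations in three independent runs. Dye-loaded CHRM1-CHO cells were exposed 5 min at room temperature before stimulation by acetylcholine added at 50nM. Intracellular calcium was read kinetically on FDSS for 3 min.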
Sequence of Muscarinic acetylcholine receptor M1 (Homo sapiens) (P11229 whole entry, looked up): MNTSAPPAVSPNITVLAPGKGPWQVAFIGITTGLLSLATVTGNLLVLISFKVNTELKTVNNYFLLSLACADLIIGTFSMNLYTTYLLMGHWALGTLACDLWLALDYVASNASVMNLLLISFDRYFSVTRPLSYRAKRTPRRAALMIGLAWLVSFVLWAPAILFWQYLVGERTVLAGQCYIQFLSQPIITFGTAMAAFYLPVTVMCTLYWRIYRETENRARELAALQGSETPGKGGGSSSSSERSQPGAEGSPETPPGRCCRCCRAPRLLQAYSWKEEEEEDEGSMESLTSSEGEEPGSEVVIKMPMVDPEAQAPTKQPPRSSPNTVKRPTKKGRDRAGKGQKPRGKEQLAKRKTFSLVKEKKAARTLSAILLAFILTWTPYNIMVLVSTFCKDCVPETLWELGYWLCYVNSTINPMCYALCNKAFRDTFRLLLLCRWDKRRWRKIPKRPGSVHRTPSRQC

The nature of assay [15]: cAMP Responsive Elements (CRE) small molecule agonists, cell-based qHTS assay (AID 1963590). Summed up:
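Compound exposure lasted 3 h at 37 C/5% CO2 in CRE-bla HEK 293T cells grown in assay medium with 10% dialyzed FBS and 25 mM HEPES. Reporter signal came from LiveBLAzer B/G FRET substrate, 2 h, room temperature.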

Assay [16] is described as follows: cAMP Responsive Elements (CRE) small molecule antagonists, cell-based qHTS assay (AID 1963591; active = well fitted inhibition curve with a large enough effect in the signal ratio in the repeat runs, not every such curve was filed as active; the % refers to the signal ratio). Summed up:
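Stimulation used NKH477 at a final 0.25 uM for 3 h in compound-treated CRE-bla HEK293T cells, seeded 18 h beforehand. Reporter activity was measured with LiveBLAzer B/G FRET substrate after 2 h at room temperature.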

Assay [17] has as its target Beta-2 adrenergic receptor (Homo sapiens) (UniProt P07550). Description: Adrenergic beta2 receptor (ADRB2) small molecule antagonists, cell-based qHTS assay (AID 1963592). Note: series mostly up to about 92 µM; nearly all actives have a fitted effect of over 50% in size. Summed up: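 Assay format: CHO-ADRB2 cells, 18-20hr seeding at 37C/5% CO2, then compound plus 1nM isoproterenol agonist mix for 0.5hr RT. Homogeneous time-resolved fluorescence cAMP detection after 1hr, expressed as 665/615 nm ratio.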

The target in assay [18] is D(2) dopamine receptor (Homo sapiens) (UniProt P14416). As to the kind of experiment: Dopamine D2 receptor (DRD2) small molecule agonists, cell-based qHTS assay (AID 1963594). Note: nearly all actives have a fitted effect of over 35% in size. Summed up:
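HEK293 cells stably expressing human DRD2, pre-treated with PDE inhibitor Ro20-1724 (0.1 mM final) and compound 10 min at room temperature, then stimulated with NKH477 (200nM […]) for 30 min. cAMP read by HTRF (665/620 nm).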

The target is the same in assay [19]. As to the kind of experiment: Dopamine D2 receptor (DRD2) small molecule antagonists, cell-based qHTS assay (AID 1963595; active = well fitted inhibition curve with a large enough effect in the signal ratio in the repeat runs, with a control signal flat; the % refers to the signal ratio). Summed up:
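HTRF cAMP read-out at 665 and 620 nm emission (340 nm excitation). Antagonist mode: compounds were tested against 12 nM quinpirole in DRD2-HEK293 cells, with 200 nM NKH477 raising cAMP and 0.1 mM Ro20-1724 blocking its breakdown.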

Assay [20] concerns the target Muscarinic acetylcholine receptor M1 (Homo sapiens) (UniProt P11229). As to the kind of experiment: Cholinergic receptor muscarinic 1 (CHRM1) small molecule agonists, cell-based qHTS assay (AID 1963589). Note: nearly all actives have a fitted effect of over 35% in size. A digest of the protocol:
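Fluorescent calcium dye reports M1 activation in stably transfected CHO cells. Compounds, 15 concentrations, added after 1 h dye loading at 37 C; kinetic reading at 1 sec intervals.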

Results filed as inconclusive are left out. A structure can be active in one record and inactive in another. Activity calls are given as the source filed them. Unless noted, calls come from the whole dose curve.

Sequence of 5-hydroxytryptamine receptor 2A (Homo sapiens) (P28223 whole entry, looked up): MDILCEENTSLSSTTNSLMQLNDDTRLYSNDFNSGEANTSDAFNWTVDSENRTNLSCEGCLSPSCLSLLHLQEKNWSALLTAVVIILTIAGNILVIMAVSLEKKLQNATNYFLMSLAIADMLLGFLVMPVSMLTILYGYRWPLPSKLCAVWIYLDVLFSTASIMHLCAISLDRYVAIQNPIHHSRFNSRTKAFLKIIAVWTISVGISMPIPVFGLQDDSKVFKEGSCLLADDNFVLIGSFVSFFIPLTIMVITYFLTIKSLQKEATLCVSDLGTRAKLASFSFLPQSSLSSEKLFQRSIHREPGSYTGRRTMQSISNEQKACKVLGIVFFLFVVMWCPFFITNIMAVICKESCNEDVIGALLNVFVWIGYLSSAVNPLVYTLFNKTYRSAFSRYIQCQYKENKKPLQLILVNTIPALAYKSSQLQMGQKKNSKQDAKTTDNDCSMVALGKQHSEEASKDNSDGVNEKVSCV
Sequence of Gonadotropin-releasing hormone receptor (Homo sapiens) (P30968 whole entry, looked up): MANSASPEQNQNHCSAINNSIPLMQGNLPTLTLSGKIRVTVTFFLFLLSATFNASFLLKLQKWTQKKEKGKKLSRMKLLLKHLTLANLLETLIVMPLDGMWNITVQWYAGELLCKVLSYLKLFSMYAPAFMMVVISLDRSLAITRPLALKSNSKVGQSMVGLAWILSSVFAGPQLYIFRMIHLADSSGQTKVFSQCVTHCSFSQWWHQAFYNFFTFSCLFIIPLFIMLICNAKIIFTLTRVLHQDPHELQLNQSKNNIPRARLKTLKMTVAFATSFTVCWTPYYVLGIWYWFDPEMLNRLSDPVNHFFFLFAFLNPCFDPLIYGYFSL
Sequence of Beta-2 adrenergic receptor (Homo sapiens) (P07550 whole entry, looked up): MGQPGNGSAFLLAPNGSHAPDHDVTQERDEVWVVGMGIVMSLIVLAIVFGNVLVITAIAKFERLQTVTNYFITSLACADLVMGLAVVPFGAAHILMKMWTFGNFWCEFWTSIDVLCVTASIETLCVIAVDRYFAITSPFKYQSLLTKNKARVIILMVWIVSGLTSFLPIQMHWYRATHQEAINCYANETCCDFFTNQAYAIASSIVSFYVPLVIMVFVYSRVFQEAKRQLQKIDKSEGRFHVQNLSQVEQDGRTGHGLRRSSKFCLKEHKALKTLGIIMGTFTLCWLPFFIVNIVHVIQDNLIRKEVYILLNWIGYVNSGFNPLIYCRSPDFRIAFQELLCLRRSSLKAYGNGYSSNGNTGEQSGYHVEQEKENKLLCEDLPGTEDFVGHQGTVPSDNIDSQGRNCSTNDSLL
Sequence of KiSS-1 receptor (Homo sapiens) (Q969F8 whole entry, looked up): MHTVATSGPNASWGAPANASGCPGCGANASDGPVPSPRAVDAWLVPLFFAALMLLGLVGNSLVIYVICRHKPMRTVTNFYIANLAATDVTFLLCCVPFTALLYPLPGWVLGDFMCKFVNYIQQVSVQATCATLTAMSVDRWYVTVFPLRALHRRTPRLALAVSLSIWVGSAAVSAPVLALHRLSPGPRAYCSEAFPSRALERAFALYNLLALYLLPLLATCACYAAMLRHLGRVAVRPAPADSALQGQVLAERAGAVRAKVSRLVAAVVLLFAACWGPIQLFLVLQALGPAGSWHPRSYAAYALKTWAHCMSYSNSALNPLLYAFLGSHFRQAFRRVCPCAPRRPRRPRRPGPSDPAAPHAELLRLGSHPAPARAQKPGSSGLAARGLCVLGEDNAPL
Sequence of D(2) dopamine receptor (Homo sapiens) (P14416 whole entry, looked up): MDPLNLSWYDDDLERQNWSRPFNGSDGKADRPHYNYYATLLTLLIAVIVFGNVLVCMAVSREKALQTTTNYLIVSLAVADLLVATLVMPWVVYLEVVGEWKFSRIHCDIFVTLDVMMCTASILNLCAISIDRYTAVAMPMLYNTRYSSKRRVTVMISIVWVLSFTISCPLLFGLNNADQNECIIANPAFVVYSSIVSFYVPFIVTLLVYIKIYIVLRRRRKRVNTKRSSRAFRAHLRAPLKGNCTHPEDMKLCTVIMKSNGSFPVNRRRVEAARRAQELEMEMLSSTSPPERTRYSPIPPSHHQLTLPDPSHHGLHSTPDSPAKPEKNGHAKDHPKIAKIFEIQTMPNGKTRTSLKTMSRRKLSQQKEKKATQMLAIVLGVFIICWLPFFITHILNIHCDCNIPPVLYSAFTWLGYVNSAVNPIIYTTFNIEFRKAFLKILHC

Regarding `O=NN1CCCCCC1`, the Potency entry in assay [1], in [2], in assay [3], in assay [4], in [5] and in [6] was “inactive” throughout. Further, the Potency entry in assay [7], in assay [8], in assay [9], in [10], in assay [11] and in assay [12] was “inactive” in each case. In addition, the Potency result in assay [13], in assay [14], in [15], in [16], in assay [17] and in [18] was “inactive” each time. In addition, the Potency result in [19] is “inactive”.
Regarding `CNC(=O)Oc1ccccc1C1OCCO1`, the Potency entry in [1], in assay [2], in assay [3], in assay [4], in assay [5] and in assay [6] was “inactive” throughout. The Potency entry in assay [7], in assay [8], in assay [9], in assay [10], in assay [11] and in assay [12] was “inactive” each time. Also, the Potency entry in [13], in [14], in assay [15], in assay [16], in assay [17] and in [18] was “inactive” each time. Besides, the Potency entry in [19] was “inactive”.
`ClCCOCCCl`: the Potency result in [1], in assay [2], in [3], in assay [4], in assay [5] and in assay [6] was “inactive” throughout. Besides, the Potency result in assay [7], in assay [8], in assay [9], in assay [10], in assay [11] and in [12] was “inactive” in each case. For the same compound, the Potency result in [13], in assay [14], in assay [20], in assay [16], in assay [17] and in assay [18] was “inactive” each time. Also, the Potency entry in assay [19] was “inactive”.
Turning to `OCC1CO1` (stereo not given), the Potency result in [1], in assay [2], in assay [3], in [4], in assay [5] and in [6] was “inactive” throughout. Moreover, the Potency entry in assay [7], in [8], in assay [10], in [11], in assay [12] and in assay [13] was “inactive” throughout. The Potency entry in assay [14], in assay [15], in [17], in assay [18] and in [19] was “inactive” throughout. For the same compound, the Potency in [9] was 41.5 µM (active) and inactive.
On to `NCc1cccnc1`, for which the Potency entry in assay [1], in assay [2], in assay [3], in assay [4], in [5] and in [6] was “inactive” each time. Besides, the Potency entry in assay [7], in assay [8], in [9], in assay [10], in assay [11] and in assay [12] was “inactive” each time. The Potency entry in assay [13], in [20], in assay [15], in assay [16], in assay [17] and in [18] was “inactive” in each case. The Potency result in assay [19] was “inactive”.
With `[O-][Cl+]O`, the Potency result in assay [1], in assay [2], in assay [3], in assay [4], in assay [5] and in [6] was “inactive” in each case. Also, the Potency entry in [7], in assay [8], in [9], in assay [10], in assay [11] and in [12] was “inactive” in each case. Further, the Potency result in assay [13], in [14], in assay [15], in assay [16], in assay [17] and in assay [18] was “inactive” each time. Moreover, in assay [19], the Potency result is “inactive”.
Turning to `O=C(O)C1C(C(=O)O)C2(Cl)C(Cl)=C(Cl)C1(Cl)C2(Cl)Cl` (stereo not given), the Potency entry in [1], in [2], in assay [3], in assay [4], in [5] and in assay [6] was “inactive” throughout. The Potency result in assay [7], in assay [8], in [9], in assay [10], in assay [11] and in assay [12] was “inactive” in each case. In addition, the Potency result in assay [13], in [14], in assay [15], in [16], in assay [18] and in assay [19] was “inactive” in each case.
For the compound `CCCCC(C#N)(Cn1cncn1)c1ccc(Cl)cc1` (stereo not given), the Potency entry in assay [1], in [2], in assay [3], in [4], in assay [5] and in assay [6] was “inactive” each time. The Potency result in assay [7], in assay [8], in assay [9], in [10], in [11] and in assay [12] was “inactive” each time. Besides, the Potency entry in [13], in assay [14], in [20], in [16], in assay [17] and in assay [18] was “inactive” in each case. Further, the Potency entry in assay [19] was “inactive”.
